# Inconclusive results are not listed. For some of these results: Entries with a potency or affinity are not part of this list. Calls of active or inactive are those of the source.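 Rule for the calls, unless noted: active = thallium flux through the channel raised or lowered by more than 3 SD from vehicle-only wells, actives on both sides; inactive = the rest.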
# How the values were obtained:
# [1] = compounds altering viability of human ES cells (AID 493140; call rule not given here;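 note: cells exposed to compounds for four days before counting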); settings: human embryonic stem cell survival screen; stronger effect = higher value
# [2] = modulation of C. elegans fzo-1 (AID 1259413; call rule not given here;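 note: fzo-1 mutant C. elegans worms in liquid wells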); settings: C. elegans fzo-1 modulator screen, mean read-out; stronger effect = higher value
# [3] = blockers of polyQ-driven CASP3 activation – cell-based (AID 1583); settings: polyglutamine-induced caspase-3 activation, cell assay; stronger effect = higher value;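 tested at 10 µM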
# [4] = restoration of touch response, mutant HTT neurons – whole organism, C. elegans mechanosensory neurons, N-terminal huntingtin (AID 1599); settings: C. elegans polyQ-huntingtin mechanosensory neurons, stronger effect = higher value
# [5] = glutamate transport activators, MN-1 cells, MN-1 cell line (AID 1612); settings: MN-1 motor neuron cells, stronger effect = higher value;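 note: tested at 1 µM final; 0% = mean of DMSO vehicle wells on each plate; positive means more glutamate uptake than control and negative means less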
# [6] = GFP-Q80 aggregate reduction, neuronal-like cells, cell-based, NGF-treated PC12, GFPQ80 (AID 1614); settings: PC12 NGF-treated GFP-polyQ80 inclusion reduction;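 note: lower means fewer inclusions and 0 means no inclusions at all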
# [7] = 75Q-TubH aggregate inhibition, S. cerevisiae, yeast (AID 1616); settings: S. cerevisiae 75Q-TubH polyglutamine aggregation suppression; stronger effect = higher value
# [8] = compounds altering circadian rhythm period length – cell-based, LOPAC library, luminescence reporter (AID 2774; call rule not given here;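 note: values are relative to mean of DMSO wells on each plate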); settings: circadian reporter cells, at 7 µM, actives lie on both sides
# [9] = system: Hepatitis C virus NS3 helicase; experiment: blockers of NS3h binding to ssDNA – biochemical, fluorescence polarization, LOPAC1280 library, primary screen (AID 687035; in the data active = inhibition above about 37%); settings: Purified HCV NS3 helicase, Cy5-dT15 ssDNA binding fluorescence polarization; stronger effect = higher value; concentration not given here
# [10] = compounds altering Cy5-DNA-NS3h complex signal – biochemical, LOPAC1280, artefact control for HCV NS3 helicase inhibitor project (AID 687037; call rule not given here); settings: Cy5-DNA-NS3h complex fluorescence interference counterscreen
# [11] = system: Aerobactin synthetase IucA (Klebsiella pneumoniae, hypervirulent); experiment: biochemical IucA inhibition screen of LOPAC library by absorbance (AID 1346212; call rule not given here;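 note: 100% = no compound wells and 0% = no enzyme wells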); settings: IucA enzyme assay, absorbance (OD) readout; stronger effect = lower value;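 tested at 8 µM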
# [12] = blockers of cellular phospholipid synthesis – cell-based, LOPAC library, screen 4, primary screen (AID 1347384; call rule not given here); settings: animal cells, phospholipid biosynthesis inhibition screen; at 10 µM
# F380Y = experiment: BK channel mutant inhibitors and activators – cell-based, U2OS BacMam, thallium flux, beta subunits, selectivity assay, profiling panel (AID 1259406); settings: U2OS BacMam BK variants, at 30 µM;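 note: initial slope of Thallos dye fluorescence rise after thallium is added; log ratio against the mean of 0.3% DMSO vehicle wells on the same plate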
# F380Y/beta1 = experiment: as above; settings: U2OS BacMam BK variants, at 30 µM
# F380Y/beta2Delta = experiment: as above; settings: U2OS BacMam BK variants, at 30 µM
# R275C = experiment: as above; settings: U2OS BacMam BK variants, at 30 µM
# R275C/beta1 = experiment: as above; settings: U2OS BacMam BK variants, at 30 µM
# R275C/beta2Delta = experiment: as above; settings: U2OS BacMam BK variants, at 30 µM
# R275C/Slo1WT/beta2 = experiment: as above; settings: U2OS BacMam BK variants, at 30 µM
# [13] = target: ATP-dependent translocase ABCB1 (Homo sapiens) (UniProt P08183); experiment: P-glycoprotein substrate transport blockade – cell-based (AID 377; in the data active = fluorescence slope change above about 50%); settings: MDR1-expressing cells, fluorescent substrate accumulation slope; stronger effect = higher value; concentration not given here
# Sequence of ATP-dependent translocase ABCB1 (Homo sapiens) (P08183 whole entry, looked up): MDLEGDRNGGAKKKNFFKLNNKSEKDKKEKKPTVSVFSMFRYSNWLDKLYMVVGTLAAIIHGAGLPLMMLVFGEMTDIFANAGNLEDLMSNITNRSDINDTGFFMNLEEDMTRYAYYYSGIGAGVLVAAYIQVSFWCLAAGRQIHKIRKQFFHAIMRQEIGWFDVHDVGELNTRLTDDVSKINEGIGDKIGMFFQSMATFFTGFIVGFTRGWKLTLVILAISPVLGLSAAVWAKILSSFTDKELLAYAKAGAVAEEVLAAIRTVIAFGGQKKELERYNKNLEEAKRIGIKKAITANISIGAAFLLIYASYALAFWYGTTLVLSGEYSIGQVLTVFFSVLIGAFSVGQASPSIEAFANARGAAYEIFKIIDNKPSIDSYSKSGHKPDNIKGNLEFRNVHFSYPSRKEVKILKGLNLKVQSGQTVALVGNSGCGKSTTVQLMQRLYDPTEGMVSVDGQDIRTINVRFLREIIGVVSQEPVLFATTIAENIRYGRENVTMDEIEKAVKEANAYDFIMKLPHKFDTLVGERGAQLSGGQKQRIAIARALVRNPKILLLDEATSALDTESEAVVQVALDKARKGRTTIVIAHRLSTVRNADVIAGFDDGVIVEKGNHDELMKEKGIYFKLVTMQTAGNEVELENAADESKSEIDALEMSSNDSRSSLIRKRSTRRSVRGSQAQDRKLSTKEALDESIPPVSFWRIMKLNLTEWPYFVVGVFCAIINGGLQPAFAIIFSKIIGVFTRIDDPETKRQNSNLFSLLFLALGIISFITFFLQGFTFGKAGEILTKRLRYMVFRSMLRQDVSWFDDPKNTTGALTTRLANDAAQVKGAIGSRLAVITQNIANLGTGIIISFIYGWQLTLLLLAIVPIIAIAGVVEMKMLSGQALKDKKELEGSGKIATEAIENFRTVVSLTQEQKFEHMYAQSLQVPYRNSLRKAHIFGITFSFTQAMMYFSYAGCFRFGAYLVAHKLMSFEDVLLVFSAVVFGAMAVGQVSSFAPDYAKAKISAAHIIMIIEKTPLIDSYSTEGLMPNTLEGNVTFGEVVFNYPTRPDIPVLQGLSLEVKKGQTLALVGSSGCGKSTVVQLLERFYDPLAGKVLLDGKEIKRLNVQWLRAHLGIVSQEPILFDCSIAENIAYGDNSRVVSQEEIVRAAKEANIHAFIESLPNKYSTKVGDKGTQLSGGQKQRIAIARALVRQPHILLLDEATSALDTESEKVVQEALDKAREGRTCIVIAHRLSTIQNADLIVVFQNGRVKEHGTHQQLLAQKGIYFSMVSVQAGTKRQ
smiles,measurement,setting,value
O=P1(NCCCl)OCCCN1CCCl (centres undefined),survival,[1],3.83 (inactive)
COc1cc(N)c(Cl)cc1C(=O)NC1CN2CCC1CC2 (centres undefined),mean signal,[2],253 (inactive)
Nc1ccncc1,inhibition,[3],-15.5%
same,rescue above control,[4],26.7
same,glutamate uptake change,[5],-9.57%
same,inclusion score,[6],2
same,aggregation suppression score,[7],1.23
same,period change,[8],0.07 h (inactive)
same,inhibition,[9],-4% (inactive)
same,fluorescence ratio (interference),[10],0.9 (inactive)
same,remaining activity,[11],103% (inactive)
same,outcome,[12],inactive
CN1C(=O)CN=C(c2ccccc2)c2cc([N+](=O)[O-])ccc21,mean signal,[2],228 (inactive)
same,log fold change Tl+ flux,F380Y,0.0275 (inactive)
same,log fold change Tl+ flux,F380Y/beta1,-0.0526 (inactive)
same,log fold change Tl+ flux,F380Y/beta2Delta,0.0676 (inactive)
same,log fold change Tl+ flux,R275C,-0.00261 (inactive)
same,log fold change Tl+ flux,R275C/beta1,-0.0104 (inactive)
same,log fold change Tl+ flux,R275C/beta2Delta,0.0315 (inactive)
same,log fold change Tl+ flux,R275C/Slo1WT/beta2,0.0318 (inactive)
CC1(C)C(C=C(Cl)Cl)C1C(=O)OC(C#N)c1cccc(Oc2ccccc2)c1 (centres undefined),survival,[1],64.8 (inactive)
CCC(COC(=O)c1cc(OC)c(OC)c(OC)c1)(c1ccccc1)N(C)C (centres undefined),mean signal,[2],257 (inactive)
same,log fold change Tl+ flux,F380Y,-0.284 (active)
same,log fold change Tl+ flux,F380Y/beta1,-0.135 (active)
same,log fold change Tl+ flux,F380Y/beta2Delta,-0.21 (active)
same,log fold change Tl+ flux,R275C,-0.249 (active)
same,log fold change Tl+ flux,R275C/beta1,-0.324 (active)
same,log fold change Tl+ flux,R275C/beta2Delta,-0.495 (active)
same,log fold change Tl+ flux,R275C/Slo1WT/beta2,-0.104 (active)
CN[C@@H]1C[C@@H](c2ccc(Cl)c(Cl)c2)c2ccccc21,period change,[8],0.04 h (inactive)
same,inhibition,[9],-2% (inactive)
same,fluorescence ratio (interference),[10],0.9 (inactive)
same,mean signal,[2],207 (inactive)
same,remaining activity,[11],107% (inactive)
same,outcome,[12],inactive
same,log fold change Tl+ flux,F380Y,0.0202 (inactive)
same,log fold change Tl+ flux,F380Y/beta2Delta,0.44 (active)
same,log fold change Tl+ flux,R275C,-0.12 (active)
same,log fold change Tl+ flux,R275C/beta1,0.445 (active)
same,log fold change Tl+ flux,R275C/beta2Delta,0.134 (active)
CN(C)C(=O)Oc1cc(OC(=O)N(C)C)cc(C(O)CNC(C)(C)C)c1 (centres undefined),fluorescence slope change,[13],19% (inactive)
same,survival,[1],12.5 (inactive)
Oc1cc(Cl)ccc1Oc1ccc(Cl)cc1Cl,mean signal,[2],192 (inactive)
same,log fold change Tl+ flux,F380Y,-0.452 (active)
same,log fold change Tl+ flux,F380Y/beta1,-0.302 (active)
same,log fold change Tl+ flux,F380Y/beta2Delta,-0.343 (active)
same,log fold change Tl+ flux,R275C,-0.105 (active)
same,log fold change Tl+ flux,R275C/beta1,-0.254 (active)
same,log fold change Tl+ flux,R275C/beta2Delta,-0.148 (active)
same,log fold change Tl+ flux,R275C/Slo1WT/beta2,-0.125 (active)
CC(C)c1cccc(C(C)C)c1O,period change,[8],0.005 h (inactive)
same,survival,[1],5.17 (inactive)
same,inhibition,[9],-1% (inactive)
same,fluorescence ratio (interference),[10],1 (inactive)
same,mean signal,[2],226 (inactive)
same,remaining activity,[11],108% (inactive)
same,outcome,[12],inactive
same,log fold change Tl+ flux,F380Y,-0.0182 (inactive)
same,log fold change Tl+ flux,F380Y/beta1,-0.0717 (inactive)
same,log fold change Tl+ flux,F380Y/beta2Delta,-0.0275 (inactive)
same,log fold change Tl+ flux,R275C,-0.0316 (inactive)
same,log fold change Tl+ flux,R275C/beta1,-0.0537 (inactive)
same,log fold change Tl+ flux,R275C/beta2Delta,-0.0157 (inactive)
same,log fold change Tl+ flux,R275C/Slo1WT/beta2,-0.0465 (inactive)
CCN(CC)CCOC(=O)C(O)(c1ccccc1)c1ccccc1,mean signal,[2],281 (inactive)
same,log fold change Tl+ flux,F380Y,0.0198 (inactive)
same,log fold change Tl+ flux,F380Y/beta1,-0.00425 (inactive)
same,log fold change Tl+ flux,F380Y/beta2Delta,0.0439 (inactive)
same,log fold change Tl+ flux,R275C,-0.0214 (inactive)
same,log fold change Tl+ flux,R275C/beta1,-0.0156 (inactive)
same,log fold change Tl+ flux,R275C/beta2Delta,0.0436 (inactive)
same,log fold change Tl+ flux,R275C/Slo1WT/beta2,-0.00361 (inactive)
C=C1C[C@@H]2[C@H](CC[C@]3(C)C(=O)CC[C@@H]23)[C@@]2(C)C=CC(=O)C=C12,log fold change Tl+ flux,F380Y,-0.00852 (inactive)
same,log fold change Tl+ flux,F380Y/beta1,0.059 (inactive)
same,log fold change Tl+ flux,F380Y/beta2Delta,0.0277 (inactive)
same,log fold change Tl+ flux,R275C,-0.00349 (inactive)
same,log fold change Tl+ flux,R275C/beta1,0.0308 (inactive)
same,log fold change Tl+ flux,R275C/beta2Delta,0.00258 (inactive)
same,log fold change Tl+ flux,R275C/Slo1WT/beta2,0.0155 (inactive)

# From PubChem BioAssay
